Data: the supplement of paper PMC13380429

Key:
[1] = test system: Vero E6 infected with SARS-CoV-2; experiment: morphology score (similarity to uninfected cells); higher = more like uninfected cells; conditions: 24 h
[2] = test system: Vero E6 infected with SARS-CoV-2; experiment: SARS-CoV-2 infection rate relative to infected DMSO; higher = more infection, active = 60 or less; conditions: 24 h

Row | Compound | morphology score [1] | SARS-CoV-2 infection rate [2]
1 | Cc1c(CN(C)C(=O)/C=C/c2cnc3c(c2)CCC(=O)N3)oc2ccccc12 (10 µM) | 0.182 | 94% (inactive)
2 | CC1CCc2c(N3CCC(O)CC3)c(F)cc3c(=O)c(C(=O)O)cn1c23 (stereo not given) [nadifloxacin] (10 µM) | -0.0037 | 106% (inactive)
3 | CCCCCCCCCC(=O)OC1(c2ccc(Cl)cc2)CCN(CCCC(=O)c2ccc(F)cc2)CC1 [haloperidol-decanoate] (10 µM) | 0.166 | 96% (inactive)
4 | CC(C)C(=O)SCCCCC[C@H](NC(=O)OC(C)(C)C)C(=O)NC12CC3CC(CC(C3)C1)C2 (10 µM) | -0.113 | 97% (inactive)
5 | CC(C)(C)NCC(O)COc1ccc(NC(=O)NC2CCCCC2)cc1 (stereo not given) [talinolol] (10 µM) | 0.0728 | 106% (inactive)
6 | CCOc1ccc2nc(S(N)(=O)=O)sc2c1 [ethoxzolamide] (10 µM) | 0.205 | 97.5% (inactive)
7 | CCOC(=O)[C@H](CCc1ccccc1)N[C@H]1CS[C@H](c2cccs2)CN(CC(=O)O)C1=O [temocapril] (10 µM) | 0.0304 | 114% (inactive)
8 | CC1(C)CC[C@]2(C(=O)O)CC[C@]3(C)[C@H](C(=O)C=C4[C@@]5(C)C=C(C#N)C(=O)C(C)(C)[C@@H]5CC[C@]43C)[C@@H]2C1 [bardoxolone] (0.833333 µM) | 0.164 | 104% (inactive)
9 | NC(=O)C(c1ccccc1)(c1ccc(F)cc1)c1ccc(F)cc1 [senicapoc] (10 µM) | -0.127 | 114% (inactive)
10 | CCOC(=O)[C@H](CCc1ccccc1)N[C@H]1CCc2ccccc2N(CC(=O)O)C1=O [benazepril] (10 µM) | 0.413 | 90.5% (inactive)
11 | Cc1cccc(N(C)C(=S)Oc2ccc3ccccc3c2)c1 [tolnaftate] (10 µM) | 0.136 | 104% (inactive)
12 | Cc1ccc(N(CC2=NCCN2)c2cccc(O)c2)cc1 [phentolamine] (10 µM) | -0.00261 | 98% (inactive)
13 | CC(=O)N(C)c1cc(-c2ccnc3c(C(=O)c4cccs4)cnn23)ccc1F [lorediplon] (10 µM) | -0.126 | 112% (inactive)
14 | COc1cccc(-n2nc(C(=O)O)cc2-c2ccc(C3CCCCC3)c(Cl)c2)c1 (10 µM) | 0.0895 | 102% (inactive)
15 | CC(C)NCC(O)COc1cccc2[nH]ccc12 (stereo not given) [pindolol] (10 µM) | 0.0938 | 104% (inactive)
16 | O=C(CN1C2=NCCN2c2ccccc21)c1ccc(-c2ccccc2)cc1 (10 µM) | 0.646 | 35% (active)
17 | CC(C)(N)C(=O)N[C@H](COCc1ccccc1)C(=O)N1CCC2(CC1)CN(S(C)(=O)=O)c1ccccc12 [ibutamoren] (10 µM) | -0.0834 | 108% (inactive)
18 | C=C(CC)C(=O)c1ccc(OCC(=O)O)c(Cl)c1Cl [etacrynic-acid] (10 µM) | -0.0164 | 98.5% (inactive)
19 | CC(=O)OCC(=O)[C@@]1(O)CC[C@H]2[C@@H]3CCC4=CC(=O)C=C[C@]4(C)[C@@]3(Cl)[C@@H](Cl)C[C@@]21C [dichlorisone-acetate] (10 µM) | -0.00102 | 102% (inactive)
20 | COc1ccc2cc(CCC(C)=O)ccc2c1 [nabumetone] (10 µM) | 0.0377 | 118% (inactive)

Row | Compound | morphology score [1] | SARS-CoV-2 infection rate [2]
21 | CC(COc1ccccc1)NC(C)C(O)c1ccc(O)cc1 (stereo not given) [isoxsuprine] (10 µM) | 0.0115 | 109% (inactive)
22 | O=C(c1c(F)ccc(NS(=O)(=O)N2CC[C@@H](F)C2)c1F)c1c[nH]c2ncc(-c3cnc(C4CC4)nc3)cc12 (10 µM) | 0.162 | 103% (inactive)
23 | COc1ccc2cccc(N3CCN(CCNC(=O)c4ccc(F)cc4)CC3)c2c1 (10 µM) | 0.241 | 103% (inactive)
24 | CCC(=O)O[C@]1(C(=O)CCl)[C@@H](C)C[C@H]2[C@@H]3C[C@H](F)C4=CC(=O)C=C[C@]4(C)[C@@]3(F)[C@@H](O)C[C@@]21C [halobetasol-propionate] (10 µM) | 0.0989 | 106% (inactive)
25 | COc1ccccc1S(=O)(=O)Nc1ccc2c(c1)CN(C)C(=O)N2 (0.833333 µM) | -0.0409 | 108% (inactive)
26 | C[C@H](NC(=O)[C@@H](O)c1cc(F)cc(F)c1)C(=O)N[C@@H]1C(=O)N(C)c2ccccc2-c2ccccc21 (10 µM) | 0.165 | 101% (inactive)
27 | O=c1cc(-c2cccc3c2Sc2ccccc2S3)oc(N2CCOCC2)c1 (10 µM) | 0.284 | 83% (inactive)
28 | CN(C)C/C=C/C(=O)Nc1cc2c(Nc3ccc(F)c(Cl)c3)ncnc2cc1O[C@H]1CCOC1 [afatinib] (0.833333 µM) | -0.0622 | 114% (inactive)
29 | O=c1cc[nH]c(=S)[nH]1 [2-thiouracil] (10 µM) | 0.0168 | 108% (inactive)
30 | Cc1[nH]cnc1-c1ccc(Cl)cc1 [lofemizole] (10 µM) | -0.0942 | 102% (inactive)
31 | CC1(C)C(=O)N(c2ccc(C#N)c(C(F)(F)F)c2)C(=O)N1CCCCO (10 µM) | -0.0623 | 100% (inactive)
32 | Cc1ncc([N+](=O)[O-])n1CC(C)O (stereo not given) [secnidazole] (10 µM) | 0.17 | 99% (inactive)
33 | COc1ccccc1C(=O)Nc1cc2c(cc1N1CCCC1)n(C)c(=O)n2C (10 µM) | 0.0131 | 93.5% (inactive)
34 | Cc1cccc(Cc2c[nH]cn2)c1C [detomidine] (10 µM) | -0.193 | 116% (inactive)
35 | O=C(O)[C@H]1CC[C@H](c2cc3cccnc3c(-c3cccc(F)c3)n2)CC1 (10 µM) | 0.315 | 103% (inactive)
36 | O=C(O)c1cc(O)c2c(c1)[C@H]([C@H]1c3cc(C(=O)O)cc(O)c3C(=O)c3c(O[C@@H]4O[C@H](CO)[C@@H](O)[C@H](O)[C@H]4O)cccc31)c1cccc(O[C@@H]3O[C@H](CO)[C@@H](O)[C@H](O)[C@H]3O)c1C2=O [sennoside-A] (10 µM) | -0.287 | 113% (inactive)
37 | O=C(Nc1cccc(Nc2ncc(Br)c(NCCc3cnc[nH]3)n2)c1)N1CCCC1 (10 µM) | -0.00186 | 110% (inactive)
38 | C[N+]1(C)CCc2cc3c(cc2[C@H]1[C@@H]1OC(=O)c2c1ccc1c2OCO1)OCO3 [bicuculline-methochloride-(-)] (10 µM) | -0.156 | 110% (inactive)
39 | CO[C@H]1O[C@@H]2O[C@@]3(C)CC[C@H]4[C@H](C)CC[C@@H]([C@H]1C)[C@@]24OO3 [artemether] (10 µM) | 0.0275 | 105% (inactive)
40 | O=C(NOCCO)c1cc(CN2OCCCC2=O)c(F)c(F)c1Nc1ccc(I)cc1F (0.833333 µM) | -0.175 | 96.5% (inactive)

Row | Compound | morphology score [1] | SARS-CoV-2 infection rate [2]
41 | On1ncc(C2CCNCC2)c1-c1cccc(-c2ccccc2)c1 (10 µM) | 0.0231 | 108% (inactive)
42 | CC(C)(C)c1ccc(CN2CCN(C(c3ccccc3)c3ccc(Cl)cc3)CC2)cc1 (stereo not given) [buclizine] (10 µM) | 0.307 | 90.5% (inactive)
43 | O=C(O)c1ccc(S(=O)(=O)N(Cc2ccc(OC(F)(F)F)cc2)c2ncc(C(F)(F)F)cc2Cl)cc1 (10 µM) | 0.114 | 102% (inactive)
44 | NS(=O)(=O)c1cccc2c1c([N+](=O)[O-])cc1nc(O)c(O)nc12 (10 µM) | -0.0523 | 104% (inactive)
45 | CSc1ccccc1OCC(O)CNC(C)C (stereo not given) [tiprenolol] (10 µM) | -0.224 | 110% (inactive)
46 | CCCCCCCCCCCCCCCCCC(=O)OCC(O)CO (stereo not given) [monostearin] (10 µM) | -0.0152 | 108% (inactive)
47 | COc1cccc(-c2cc(NCc3ccc4c(c3)OCO4)nc(N)n2)c1 (10 µM) | -0.021 | 111% (inactive)
48 | Cc1nc(Nc2n[nH]c3c2CN(C(=O)N[C@H](CN(C)C)c2ccccc2)C3(C)C)c2sccc2n1 (10 µM) | -0.232 | 111% (inactive)
49 | CCCCC(=O)N(Cc1ccc(-c2ccccc2-c2nnn[nH]2)cc1)[C@H](C(=O)O)C(C)C [valsartan] (10 µM) | 0.00713 | 98.5% (inactive)
50 | CN(C)c1ccccc1CN1CCCN(Cc2ccccc2N(C)C)C1c1ccncc1 (10 µM) | 0.576 | 42% (active)
51 | CCS(=O)(=O)Nc1ccc2c(c1)/C(=C(/Nc1ccc(CN3CCCCC3)cc1)c1ccccc1)C(=O)N2 [hesperadin] (10 µM) | -0.262 | 110% (inactive)
52 | Oc1cccc(Nc2ccc(Nc3cccc(O)c3)nn2)c1 [beta-amyloid-synthesis-inhibitor] (10 µM) | 0.0822 | 104% (inactive)
53 | CC(C)(c1ccc(O)cc1)c1ccc(O)cc1 [bisphenol-A] (10 µM) | 0.0642 | 106% (inactive)
54 | CCN(CC)CCOC(=O)C1(c2ccccc2)CCCC1 [caramiphen] (10 µM) | 0.145 | 95.5% (inactive)
55 | Cc1ccc2nc(NCCN)c3ncc(C)n3c2c1 (0.833333 µM) | -0.353 | 116% (inactive)
56 | C#CCN(C)[C@H](C)Cc1ccccc1 [selegiline] (10 µM) | 0.0406 | 105% (inactive)
57 | O=C([O-])c1ccccn1.O=C([O-])c1ccccn1.O=C([O-])c1ccccn1.[Cr+3] [chromium-picolinate] (10 µM) | -0.0147 | 112% (inactive)
58 | COc1ccc(NS(=O)(=O)c2sc3ccc(Cl)cc3c2C)cc1N1CCNCC1 (10 µM) | 0.192 | 108% (inactive)
59 | CCn1c(=O)c2c(nc(/C=C/c3ccc(OC)c(OC)c3)n2C)n(CC)c1=O [istradefylline] (10 µM) | 0.157 | 108% (inactive)
60 | [N-]=[N+]=CC(=O)CC[C@H](N)C(=O)O [6-diazo-5-oxo-L-norleucine] (10 µM) | 0.196 | 93.5% (inactive)
